# Results: PubChem BioAssay (Tox21)
# Where “and” joins values, the source holds several entries; their conditions need not be identical. Identical values can stand only once. Results filed as inconclusive are left out. A call without a number means that no potency is given here. More than one record can exist for a structure, and the calls need not agree. Calls of active or inactive are those of the source. Unless noted, calls follow the shape of the dose curve; as a rule, active = well fitted cell-killing curve with a large enough effect in the repeat runs (not every such curve was filed as active); inconclusive = weak or mixed curves, or effect the other way; inactive = no such curve, though single readings can be large or run the other way.
# Test system: not listed separately
# Test: qHTS assay to identify small molecule agonists of the farnesoid-X-receptor (FXR) signaling pathway - cell viability counter screen (AID 743218; active = well fitted cell-killing curve with a large enough effect in the repeat runs; also: nearly all actives have a fitted effect of over 45% in size; also: potency is read from the fitted curve at half-maximal effect)
# Details: FXR-bla HEK293T viability, CellTiter-Glo luminescence, 16 h; series mostly up to 62.6 µM
# In short: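 Parallel cytotoxicity test: compound-treated (16 h, 37 C) HEK 293T FXR-bla reporter cells were lysed with CellTiter-Glo and luminescence recorded.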
row,Structure (SMILES),Potency
1,CO[C@H]1C=CO[C@@]2(C)Oc3c(C)c(O)c4c(O)c(c(/C=N/N5CCN(C)CC5)c(O)c4c3C2=O)NC(=O)/C(C)=C\C=C[C@H](C)[C@H](O)[C@@H](C)[C@@H](O)[C@@H](C)[C@H](OC(C)=O)[C@@H]1C,inactive
2,NC(=O)NO,inactive
3,CC1=C(/C=C/C(C)=C/C=C/C(C)=C/C(=O)O)C(C)(C)CCC1,inactive
4,NCCNc1cccc2ccccc12,43.6 µM (active) and 30.2 µM (active) and inactive
5,c1ccc2[nH]c(-c3cscn3)nc2c1,inactive
6,O=C1OC(c2ccc(O)cc2)(c2ccc(O)cc2)c2ccccc21,inactive
7,NC(=O)N/N=C/c1ccc([N+](=O)[O-])o1,inactive
8,CC1=NN(c2ccccc2)C(=O)C1,inactive
9,Cc1cccc(Nc2cc(Cl)nc(SCC(=O)O)n2)c1C,inactive
10,CCc1cc(C(N)=S)ccn1,inactive
11,C[C@]12C[C@H](O)[C@H]3[C@@H](CCC4=CC(=O)CC[C@@]43C)[C@@H]1CC[C@@H]2C(=O)CO,inactive
12,CCn1cc(C(=O)O)c(=O)c2ccc(C)nc21,inactive
13,CC(=O)/C=C/C1=C(C)CCCC1(C)C,inactive
14,COc1ccccc1NC(=O)CC(C)=O,inactive
15,CC(C)=CCC/C(C)=C/CO,inactive
16,C[C@]12CC[C@@H]3c4ccc(O)cc4C[C@@H](CCCCCCCCCS(=O)CCCC(F)(F)C(F)(F)F)[C@H]3[C@@H]1CC[C@@H]2O (stereo partly drawn),inactive
17,O=C(OCc1ccccc1)c1ccccc1,inactive
18,O=C(O)CN(CC(=O)O)CC(=O)O,inactive
19,CCCCOCCOCCSC#N,inactive
20,C#C[C@]1(O)CC[C@H]2[C@@H]3CCc4cc(O)ccc4[C@H]3CC[C@@]21C,inactive
21,NC(=O)c1ccc([N+](=O)[O-])cc1Cl,inactive
22,C[C@]12CC[C@@H]3c4ccc(O)cc4CC[C@H]3[C@@H]1CCC2=O,inactive
23,Cc1c(N(C)C)c(=O)n(-c2ccccc2)n1C,inactive
24,COc1ccc(C(=O)c2ccccc2)c(O)c1,inactive
25,NC(=O)OCC(COC(N)=O)c1ccccc1,inactive
26,COc1ccc(O)cc1,inactive
27,C[C@]12C=CC(=O)C=C1CC[C@@H]1[C@@H]2C(=O)C[C@@]2(C)[C@H]1CC[C@]2(O)C(=O)CO,inactive
28,O=c1cc[nH]c(=O)[nH]1,inactive
29,C/C=C/c1ccc(O)c(OC)c1,inactive

# Target: Bile acid receptor (Homo sapiens) (UniProt Q96RI1)
# Sequence (Q96RI1 whole entry, looked up): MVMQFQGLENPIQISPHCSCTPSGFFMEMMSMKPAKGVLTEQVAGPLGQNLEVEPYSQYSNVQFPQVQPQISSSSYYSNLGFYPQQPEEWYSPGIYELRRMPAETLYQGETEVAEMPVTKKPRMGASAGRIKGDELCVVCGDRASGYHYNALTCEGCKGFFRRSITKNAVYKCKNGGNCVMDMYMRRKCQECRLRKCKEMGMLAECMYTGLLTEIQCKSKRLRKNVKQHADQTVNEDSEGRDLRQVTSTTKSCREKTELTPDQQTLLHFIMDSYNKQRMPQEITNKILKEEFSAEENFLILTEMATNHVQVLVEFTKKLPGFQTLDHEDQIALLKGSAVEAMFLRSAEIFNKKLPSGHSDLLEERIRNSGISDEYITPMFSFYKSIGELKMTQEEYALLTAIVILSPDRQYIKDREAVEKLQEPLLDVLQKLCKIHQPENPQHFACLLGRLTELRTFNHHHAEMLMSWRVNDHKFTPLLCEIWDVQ
# Test: qHTS assay to identify small molecule agonists of the farnesoid-X-receptor (FXR) signaling pathway (AID 743220; active = well fitted activation curve with a large enough effect in the signal ratio in the repeat runs, not every such curve was filed as active; the % refers to the signal ratio)
# Details: HEK293T FXR-UAS-bla, beta-lactamase FRET ratio, 16 h; series mostly up to 62.6 µM
# In short: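 Beta-lactamase reporter under UAS control in GeneBLAzer FXR HEK 293T cells (5000/well) measured with LiveBLAzer FRET substrate after 2 h at room temperature. Compound exposure lasted 16 h at 37C.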
row,Structure (SMILES),outcome
1,c1ccc2[nH]c(-c3cscn3)nc2c1,inactive
2,CC1=NN(c2ccccc2)C(=O)C1,inactive
3,C[C@]12C[C@H](O)[C@H]3[C@@H](CCC4=CC(=O)CC[C@@]43C)[C@@H]1CC[C@@H]2C(=O)CO,inactive
4,CCn1cc(C(=O)O)c(=O)c2ccc(C)nc21,inactive
5,CC(=O)/C=C/C1=C(C)CCCC1(C)C,inactive
6,CC(C)=CCC/C(C)=C/CO,inactive
7,C[C@]12CC[C@@H]3c4ccc(O)cc4C[C@@H](CCCCCCCCCS(=O)CCCC(F)(F)C(F)(F)F)[C@H]3[C@@H]1CC[C@@H]2O (stereo partly drawn),inactive
8,O=C(OCc1ccccc1)c1ccccc1,inactive
9,O=C(O)CN(CC(=O)O)CC(=O)O,inactive
10,NC(=O)c1ccc([N+](=O)[O-])cc1Cl,inactive
11,C[C@]12CC[C@@H]3c4ccc(O)cc4CC[C@H]3[C@@H]1CCC2=O,inactive
12,Cc1c(N(C)C)c(=O)n(-c2ccccc2)n1C,inactive
13,COc1ccc(C(=O)c2ccccc2)c(O)c1,inactive
14,CC(C)(C)CC(C)(C)c1ccc(O)c(-n2nc3ccccc3n2)c1,inactive

# Test system: not listed separately
# Test: qHTS assay to identify small molecule antagonists of the farnesoid-X-receptor (FXR) signaling pathway - cell viability counter screen (AID 743221); also: nearly all actives have a fitted effect of over 50% in size
# Details: FXR-bla HEK293T viability, CellTiter-Glo luminescence, 16 h; series mostly up to 62.6 µM
# In short: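 After a 5 h settling period, FXR-bla HEK 293T cells receive compound and chenodeoxycholic acid (50 uM final) and incubate 16 h at 37 C; CellTiter-Glo luminescence, read after 30 min at room temperature, reports cell viability.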
row,Structure (SMILES),outcome
1,CO[C@H]1C=CO[C@@]2(C)Oc3c(C)c(O)c4c(O)c(c(/C=N/N5CCN(C)CC5)c(O)c4c3C2=O)NC(=O)/C(C)=C\C=C[C@H](C)[C@H](O)[C@@H](C)[C@@H](O)[C@@H](C)[C@H](OC(C)=O)[C@@H]1C,inactive
2,NC(=O)NO,inactive
3,CC1=C(/C=C/C(C)=C/C=C/C(C)=C/C(=O)O)C(C)(C)CCC1,inactive
4,NCCNc1cccc2ccccc12,inactive
5,c1ccc2[nH]c(-c3cscn3)nc2c1,inactive
6,O=C1OC(c2ccc(O)cc2)(c2ccc(O)cc2)c2ccccc21,inactive
7,NC(=O)N/N=C/c1ccc([N+](=O)[O-])o1,inactive
8,CC1=NN(c2ccccc2)C(=O)C1,inactive
9,Cc1cccc(Nc2cc(Cl)nc(SCC(=O)O)n2)c1C,inactive
10,CCc1cc(C(N)=S)ccn1,inactive
11,C[C@]12C[C@H](O)[C@H]3[C@@H](CCC4=CC(=O)CC[C@@]43C)[C@@H]1CC[C@@H]2C(=O)CO,inactive
12,CCn1cc(C(=O)O)c(=O)c2ccc(C)nc21,inactive
13,CC(=O)/C=C/C1=C(C)CCCC1(C)C,inactive
14,COc1ccccc1NC(=O)CC(C)=O,inactive
15,CC(C)=CCC/C(C)=C/CO,inactive
16,C[C@]12CC[C@@H]3c4ccc(O)cc4C[C@@H](CCCCCCCCCS(=O)CCCC(F)(F)C(F)(F)F)[C@H]3[C@@H]1CC[C@@H]2O (stereo partly drawn),inactive
17,O=C(OCc1ccccc1)c1ccccc1,inactive
18,O=C(O)CN(CC(=O)O)CC(=O)O,inactive
19,CCCCOCCOCCSC#N,inactive
20,C#C[C@]1(O)CC[C@H]2[C@@H]3CCc4cc(O)ccc4[C@H]3CC[C@@]21C,inactive
21,NC(=O)c1ccc([N+](=O)[O-])cc1Cl,inactive
22,C[C@]12CC[C@@H]3c4ccc(O)cc4CC[C@H]3[C@@H]1CCC2=O,inactive
23,Cc1c(N(C)C)c(=O)n(-c2ccccc2)n1C,inactive
24,COc1ccc(C(=O)c2ccccc2)c(O)c1,inactive
25,NC(=O)OCC(COC(N)=O)c1ccccc1,inactive
26,COc1ccc(O)cc1,inactive
27,C[C@]12C=CC(=O)C=C1CC[C@@H]1[C@@H]2C(=O)C[C@@]2(C)[C@H]1CC[C@]2(O)C(=O)CO,inactive
28,O=c1cc[nH]c(=O)[nH]1,inactive
29,CC(C)(C)CC(C)(C)c1ccc(O)c(-n2nc3ccccc3n2)c1,inactive
30,C/C=C/c1ccc(O)c(OC)c1,inactive
